Results: the supplement of paper PMC6555819

Columns and labels:
Experiment in all cases: PBM binding z-score (relative to random genomic background probes); higher = stronger binding; sequences stand for … in GC…GCGATTGACAGCGTAGAATGAAGG
[1] = test system: RARb homodimer (NR concentration 270 nM)
How it was run: (§1)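 Antibodies against each partner of ligand-free nuclear receptor dimers (one per run) detected binding on custom Agilent 4×180K protein-binding microarrays after 1 h incubation. The double-stranded probes had 34-nt variable regions carrying direct-repeat seeds, single-nucleotide variants, half-site ablations and random human genomic background sequences. Binding z-scores, from regression-normalized fluorescence, use the random background probes as reference.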

[2] = test system: RARg:RXRa (NR concentration 270 nM, RXRa partner concentration 90 nM)
How it was run: as §1

[3] = test system: RARg homodimer (NR concentration 270 nM)
How it was run: as §1

[4] = test system: RXRa DBDmut IVT, anti-RXR (DBD mutation: RXRa K156A/R161A, NR concentration 90 nM)
How it was run: as §1

[5] = test system: RXRa homodimer (NR concentration 180 nM)
How it was run: as §1

[6] = test system: THRa:RXRa (NR concentration 90 nM, RXRa partner concentration 90 nM)
How it was run: as §1

[7] = test system: THRa homodimer (NR concentration 90 nM)
How it was run: as §1

[8] = test system: VDR homodimer (NR concentration 270 nM)
How it was run: as §1

Sequence | PBM binding z-score [1] | PBM binding z-score [2] | PBM binding z-score [3] | PBM binding z-score [4] | PBM binding z-score [5] | PBM binding z-score [6] | PBM binding z-score [7] | PBM binding z-score [8]
AGTCAAAGTTAATCTAGGTAACGTAAGATATGCT | -0.203 | 0.152 | 0.434 | -0.168 | 0.0123 | 2.91 | 0.311 | -0.189
CAAGCTAGGTCAAGGTCAAAGTCGGTTTGTGCCA | 4.92 | 6.04 | 6.71 | 2.89 | 5.73 | 4.39 | 3.51 | 4.44
ATACCAAGGTGATCGTGAGGTCGCTGATACTAAC | 1.68 | 2.37 | 0.989 | 0.175 | 1.43 | 3.3 | 2.48 | 1.6
ATCTCTAGGTATAGATAGTTCAGTGAATGCAAAT | 0.907 | 0.662 | 0.781 | 0.321 | 0.447 | 0.433 | -0.135 | 0.864
CCCAGTTGGTCAAGGTCACACACGCTATAGGTAC | 4.34 | 4.75 | 4.74 | 2.13 | 4.74 | 4.16 | 4.46 | 4.2
AGTCAAAATTCAGGACGAGGTAACGTAAAGCACG | -0.0538 | 0.203 | 0.422 | -0.303 | 0.601 | 1.99 | 1.64 | 0.0292
GCCGCTAGGTCAACTGATGGTCAGCTAAAGCTCG | 3.66 | 5.19 | 5.22 | 1.45 | 2.97 | 2.97 | 0.878 | -0.321
GCTGCTATGTCAACTGATGGTCAGCTAAAGCTCG | 0.659 | 0.506 | 0.101 | 0.137 | -0.00112 | -0.0819 | -1.13 | -0.702
TAGCCTATGTCATTGGGCCAGTATAGTACGCATC | -0.0367 | 0.242 | 0.413 | -0.587 | 0.472 | -0.314 | -0.671 | -0.244
TATACAGGGTCAAAGGCGAGAGTACGAATGTCGA | 3.17 | 5.39 | 5.04 | 2.92 | 6.67 | 3.42 | 0.888 | 3.09
CCAGACAGGTGAGGAGGTAACTCAGCCTCGATTA | 0.852 | 0.397 | 0.304 | -0.0213 | 0.216 | 0.684 | 0.59 | 0.177
GTACCAAGGTGAATAGGTCGGTGATGAGTAGGCG | 1.58 | 1.83 | 1.21 | -0.398 | 1.14 | 1.57 | 0.522 | 0.177
CCTCGGAGGACAACTGGAGGTCAGAGCTGCCAGA | 3.7 | 4.12 | 4.11 | 0.362 | 2.22 | 2.7 | 1.3 | 1.48
TAGCCTAGGTCAGATCGGGCCAGTATACGCTATA | 2.17 | 2.61 | 3.1 | -0.634 | 1.44 | 4.09 | 0.0638 | -0.176
CTCGAAAGGTCGGTTGAGGCGAGTATACGGATAA | 1.33 | 2.36 | 2.23 | 0.644 | 1.72 | 4.02 | -0.501 | -0.121
ATCTCTAGGTAACAACTTCAGTGAAAGAGAGGAC | 0.514 | 0.787 | 0.752 | -0.232 | 0.536 | 1.14 | 0.654 | 0.576
GTTCCAAGGTGAATAGGTCGTTGATGAGTAGGCG | 2.22 | 2.74 | 1.76 | 0.23 | 1.72 | 2.4 | 0.975 | 0.742
CGATCTAGGTCAGAACAGGACAGTGAAGGATGAT | 1.97 | 2.2 | 2.89 | 0.851 | 0.982 | 3.36 | 0.505 | -0.107
ATCGAAAGGTCGTGAGATGAGTATACAGAAAGGC | 2.35 | 4.27 | 3.47 | 0.915 | 5.21 | 2.19 | -0.531 | 0.66
GGAACGAGCGCATTCGAGTTGATAGCATGGCGAT | -0.974 | -0.544 | -0.227 | 0.0101 | -0.607 | -0.857 | -1.27 | -0.406
TCGAGTAGGTTAGTCGGGGCATTCGGCCAACATA | 0.848 | -0.0623 | 0.0417 | -0.081 | -0.218 | 0.974 | -0.521 | 0.124
CTCGAAAGGGCGGTTGAGGTGAGTATACGGATAA | 0.872 | 0.317 | 0.636 | 0.039 | -0.0679 | 4.21 | 1.28 | 0.0137
TATAGAGGGTCAAAGGCCAGAGTACGAATGTCGA | 3.3 | 4.91 | 4.91 | 2.16 | 6.11 | 2.39 | -0.0967 | 1.73
ATCGAAAGCTCGAGGTGAGTATAGAGAAAGGGAA | -0.503 | 0.0363 | 0.189 | -0.888 | -0.0727 | 0.963 | -0.199 | -0.71
CCGACTGGGGCAGAAAGGTTACCCTACCATCCGG | 2.2 | 1.35 | 0.99 | -0.847 | 1.43 | 1.07 | -0.0158 | -0.359
TCATCTAGGTAAAAGGTGAAAGTCGGTGTGGTAA | 2.04 | 1.82 | 0.925 | 1.24 | 2.84 | 1.99 | 0.446 | 0.293
TCTTGTAGATCAATAAAGGTTAAGAAAGTGCGCT | 1.87 | 1.1 | 0.821 | 1.1 | 1.72 | 2.05 | -0.219 | 0.571
GCTATAAGTTGAAAGGGCAACCGAATGATTCTCG | 2.13 | 2.28 | 1.81 | 1.24 | 2.42 | 1.16 | -0.205 | 0.188
GCTTCTAGGTCAGGTTGGTCAGCTAACGGGTACG | 2.86 | 2.88 | 3.68 | 0.783 | 1.08 | 2.47 | 1.63 | 0.679
